Reference: PubChem BioAssay AID624202 (National Center for Advancing Translational Sciences (NCATS), 2012)
The campaign covered roughly 380,000 compounds. About 4,000 (1.1%) were called active. About 3% were inconclusive and are not listed. The entries come from a sample that favours actives as a whole. Unmarked numbers belong to inactive results. Calls follow the shape of the dose curve; as a rule, active = well fitted activation curve with a large enough effect; inconclusive = small, poorly fitted or top-dose-only effect; inactive = no such curve, though single readings can be large or run the other way.

Experiment: qHTS Assay to Identify Small Molecule Activators of BRCA1 Expression; also: nearly all actives have a fitted effect of over 80% in size
Conditions: MCF7-BRCA1-FFLuc reporter, luminescence, 48 h; series mostly up to 46.1 µM; activation: at the top concentration
Procedure, shortened: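 Reporter cells (MCF7, BRCA1 promoter-firefly luciferase) received library compounds across a concentration series for 48 h. End-point luminescence was measured and concentration-effect curves derived after normalization.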
Potency is read from the fitted curve at half-maximal effect.

Going from `COc1cc2nc(N3CCCN(C)CC3)nc(NC3CC3)c2cc1OC` to `COc1cc2[nH]c(C)c(CCN3CCN(c4ccccc4)CC3)c2cc1OC`, the “activation” value rises from -1.84% to 8.7%.

Going from `CCOc1ccc(C(=O)CCC(=O)NC2=NCCS2)cc1` to `COc1ccccc1C(=O)NCCC(=O)NC1=NCCS1`, the “activation” value falls from -0.556% to -5.3%.

Compared with `O=C(Nc1ccccc1)c1ccccc1OCc1ccccc1`, `O=C(Nc1ccc(Br)cc1)c1ccc(Br)c(S(=O)(=O)NCc2ccccc2)c1` is lower in “activation” value: 0% for the first, -67% for the second.

Going from `O=C(CCCCn1c(=O)c2ccccc2n(CC(=O)Nc2cccc(C(F)(F)F)c2)c1=O)NCc1ccc2c(c1)OCO2` to `COc1ccccc1CNC(=O)CCCn1c(=O)c2ccccc2n(CC(=O)Nc2ccc(C)cc2Cl)c1=O`, the “activation” value falls from 4.95% to -11.4%.

Compared with `NC1=NC(c2cc(F)cc(F)c2)n2c(nc3ccccc32)N1` (stereo unspecified), `COc1ccccc1C1C(C(=O)N2CCCCC2)=C(C)Nc2nc3ccccc3n21` (stereo unspecified) is lower in “activation” value: 12.8% for the first, 1.14% for the second.

First: O=C(c1cnn2c1NC(=C1CC1)C=C2C(F)F)N1CCc2ccccc2C1
Second: O=C(c1cnn(-c2ccc(F)cc2)c1-n1cccc1)N1CCN(c2ccc(F)cc2)CC1
The “activation” value of the first is lower: -19.4% for the first, -11.3% for the second.

Going from `Cc1cccc(NC(=O)CSc2nc3c(oc4ccccc43)c(=O)n2-c2ccc(F)cc2)c1` to `Cc1ccccc1-n1c(=O)c2ccccc2n(Cc2ccc(F)cc2)c1=O`, the “activation” value rises from -1.49% to 1.73%.

Going from `O=C(Nc1cc(-c2nc3ccccc3o2)ccc1Cl)c1cc([N+](=O)[O-])ccc1N1CCOCC1` to `COc1ccc2oc(-c3ccc(C)c(NC(=O)c4sc5ccccc5c4Cl)c3)nc2c1`, the “activation” value falls from 10.8% to -5.08%.

First: S=c1[nH]c(=S)c2n[nH]nc2[nH]1
Second: CCOC(=O)Cc1ccc(NC(=O)Nc2c[nH]c(=O)[nH]c2=O)cc1
The “activation” value of the first is higher: 10.8% for the first, 9.34% for the second.

First: COc1ccc(Cl)cc1S(=O)(=O)Nc1cccc(C(=O)O)c1
Second: Cc1cccc(OCC(=O)OCC(=O)Nc2ccc(Cl)cn2)c1
The “activation” value of the first is higher: 4.55% for the first, -9.48% for the second.

Going from `CC(=O)Nc1cccc(/C(C)=N/NC(=O)c2c(-c3ccccc3Cl)noc2C)c1` to `C/C(=N\NC(=S)Nc1ccc(C)cc1)c1cc2ccccc2o1`, the “activation” value rises from -35.1% to -20.3%.

Going from `C[N+]1(CC(=O)c2cccs2)CCOCC1` to `CC1CCN(CC(=O)c2c[nH]c3ccccc23)CC1`, the “activation” value rises from 2.95% to 6.76%.

Compared with `CC(C)CC(CC(C)C)=NNC(=O)c1ccc(CSc2nncn2C)cc1`, `COC(=O)c1ccc(CSc2nncn2N)cc1` is higher in “activation” value: 3.02% for the first, 4.18% for the second.

Going from `OC(CBr)CN1CCCCC1` (stereo unspecified) to `Cc1nn(CC(=O)Nc2ccc3c(c2)nc(CN2CCCCC2)n3C)c(=O)c2ccccc12`, the “activation” value falls from 0% to -21.1%.

Compared with `Cc1cc(Cl)ccc1NC(=O)Cc1ccc(NC(=O)N2CCCCc3ccccc32)cc1`, `O=C(Nc1ccc(CSc2ccccc2)cc1)c1ccc(CN2CCOCC2)cc1` is lower in “activation” value: 0% for the first, -37.6% for the second.

Going from `COCCCN1C(=O)c2ccc(C(=O)Nc3ccc(OC)cc3OC)cc2C1=O` to `Cc1ccc2[nH]cc(CCCN3C(=O)c4ccccc4C3=O)c2c1`, the “activation” value rises from -22.3% to 43.5%.

First: O=C(Nc1ccc([N+](=O)[O-])cc1)C1CC12CCC2 (stereo unspecified)
Second: O=C(O)/C=C/C(=O)NNc1ccc([N+](=O)[O-])cc1
The “activation” value of the first is higher: 62% for the first, 0% for the second.

Going from `Cc1cccc(-c2nnc(SC(C)C(=O)Nc3ccccc3)n2C)c1` (stereo unspecified) to `Cc1cc(C)cc(NC(=O)CSc2ccccc2)c1`, the “activation” value falls from 117% to 65%.

Compared with `COc1ccc(CNC(=O)c2cc3c(s2)-c2ccccc2OC3)cc1`, `CC(C)Oc1ccc(CNC(=O)C2CCN(c3nc4ccccc4n(C)c3=O)CC2)cc1` is lower in “activation” value: 18.4% for the first, -1.95% for the second.

Compared with `O=C(Nc1ccccc1C(=O)N1CCCCC1)c1ccco1`, `Cc1ccc(NC(=O)C(c2ccccc2)N2CCN(C(=O)c3ccco3)CC2)cc1` (stereo unspecified) is lower in “activation” value: 6.82% for the first, 4.49% for the second.

First: CN(C)C(CNC(=O)c1cc2ccccc2o1)c1ccccc1 (stereo unspecified)
Second: COC(=O)CC1Oc2ccccc2-n2cc(-c3ccccc3)nc21 (stereo unspecified)
The “activation” value of the first is lower: -8.03% for the first, -3.85% for the second.

Compared with `O=C(Nc1ccc2nc(SCCOc3ccccc3)sc2c1)c1ccco1`, `O=C(Nc1ccc2nc(SCCOc3ccccc3Cl)sc2c1)c1ccco1` is higher in “activation” value: 0% for the first, 3.88% for the second.

Going from `O=C(CNC(=O)c1ccco1)NNC(=O)c1ccc(Br)cc1` to `O=C(COC(=O)c1ccco1)Nc1ccc(Cl)cn1`, the “activation” value falls from -2.34% to -5.28%.

First: Cc1cc(C)c(NC(=O)Cn2c(SCC(=O)NCc3ccccc3)nc3ccccc32)c(C)c1
Second: COC(=O)c1ccc(C2C(C(=O)Nc3ccccc3)=C(C)Nc3nc4ccccc4n32)cc1 (stereo unspecified)
The “activation” value of the first is lower: 0% for the first, 1.34% for the second.

First: CC(=O)c1ccc(NC(=O)c2nc3nc(C)cc(C(F)F)n3n2)cc1
Second: CCOC(=O)c1ccc(NC(=O)CCn2cnnn2)cc1
The “activation” value of the first is higher: 21.9% for the first, -5.89% for the second.

Going from `CC(=O)Nc1ccc(NC(=O)C2CCCN(S(=O)(=O)c3ccc4c(c3)CCCC(=O)N4)C2)cc1` (stereo unspecified) to `CN1CCN(S(=O)(=O)c2ccc(NC(=O)c3ccco3)cc2)CC1`, the “activation” value rises from 7.29% to 55.6%.

Compared with `Cn1c(=O)cc(OCC(=O)N2CCN(c3ccccc3)CC2)c2ccccc21`, `CCOC(=O)c1c(C)[nH]c(C)c1S(=O)(=O)N(C)CC(=O)N1CCN(c2ccccc2)CC1` is higher in “activation” value: 0.73% for the first, 3.46% for the second.

First: COc1cc2nc(SCc3ccc(F)cc3)n3nc(CCn4c(C)nc5ccccc54)nc3c2cc1OC
Second: Cn1c(CCN2CCN(c3ccccn3)CC2)nc2cc(NS(=O)(=O)c3ccc(F)cc3)ccc21
The “activation” value of the first is higher: 9.42% for the first, -8.24% for the second.

First: CCOc1ccc(CCNC(=O)c2c(C)oc3ncn(C)c(=O)c23)cc1
Second: CCOc1ccc(OCC)c(NC(=O)c2c(C)nn(-c3ccccc3)c2-n2cccc2)c1
The “activation” value of the first is lower: 3.41% for the first, 65.8% for the second.

Going from `COC(=O)c1ccccc1NC(=O)c1cnn(-c2ccc(F)cc2)c1-n1cccc1` to `CC(C)c1ccc(NC(=O)Cn2c3ncccc3c(=O)n2-c2ccccc2)cc1`, the “activation” value rises from -37% to 0%.

Compared with `Cc1ccnc(NC(=O)CCC(=O)N(CC(=O)NCc2ccccc2)Cc2ccco2)c1`, `CSCCC(NC(=O)c1ccco1)C(=O)Nc1cc(C)ccn1` (stereo unspecified) is lower in “activation” value: -1.62% for the first, -7.71% for the second.

First: CCN(CC)CCNC(=O)c1cc2c(=O)oc3ccc(C)cc3c2s1
Second: CCc1nnc(NC(=O)[C@@H](NC(=O)c2cccc(C)c2)C(C)C)s1
The “activation” value of the first is higher: 6.45% for the first, -10.7% for the second.

Compared with `COc1ccccc1NC(=O)Cn1cnc2ccc(S(=O)(=O)N3CCC(C)CC3)cc2c1=O`, `CCOc1ccc(NC(=O)CSc2nnc3c(n2)[nH]c2ccc(S(=O)(=O)N4CCOCC4)cc23)cc1` is higher in “activation” value: -3.73% for the first, 8.86% for the second.

Compared with `ClC/C=C/C[n+]1ccccc1Cl`, `O=C(CSc1nnc(SCc2ccc(Cl)cc2)s1)N/N=C/c1ccccc1Cl` is lower in “activation” value: 29.9% for the first, 11.2% for the second.

First: Cc1cc(NC(=O)COC(=O)/C=C/c2ccc(C)o2)no1
Second: Cc1cc2c(cc1S(=O)(=O)CCC(=O)Nc1ccc(OC(F)(F)F)cc1)OCC(=O)N2
The “activation” value of the first is lower: -15.1% for the first, 6.63% for the second.

Compared with `Cc1ccc(N2CCN(C(=O)CCc3c(C)nc4c(c3C)c(=O)n(C)c(=O)n4C)CC2)c(C)c1`, `COc1ccc(-c2nc3nc(C)cc(C)n3c2Nc2c(C)cccc2C)cc1` is lower in “activation” value: -5.92% for the first, -20.3% for the second.

Compared with `CSc1n[nH]c(-c2ccco2)n1`, `COc1cccc(Nc2nc(N)c([N+](=O)[O-])c(NCc3ccco3)n2)c1` is lower in “activation” value: 5.48% for the first, 0.078% for the second.

Going from `CC(C)N(Cc1nnc(-c2ccc(Cl)cc2)o1)C(=O)C1=COCCO1` to `CC(C)C(=O)Nc1nnc(Sc2ccc(N(C)C)cc2)s1`, the “activation” value falls from 27% to -16.1%.

Compared with `Cc1cc(N2CCN(c3cccc(C(F)(F)F)c3)CC2)n2nc(-c3ccccc3)nc2n1`, `COC(=O)C1=C(C(=O)OC)[C@@H]2N(Cc3ccccc3)c3ccccc3[C@@]23C[C@@H](C(=O)OC)N(S(=O)(=O)c2ccc(C(F)(F)F)cc2)C3=N1` is higher in “activation” value: -34.4% for the first, -3.67% for the second.

Going from `CC(C)CNC(=S)NNC(=O)c1ccccc1OC(F)F` to `CC(NC(=S)Nc1ccc(OC(F)F)cc1)c1ccc(F)cc1` (stereo unspecified), the “activation” value falls from -0.636% to -27.5%.

Compared with `O=C(CSc1ccccc1)Nc1nnc(/C=C/c2ccccc2)s1`, `O=C(NCCCc1ccccc1)C(=O)c1c[nH]c2ccccc12` is lower in “activation” value: 70.1% for the first, 61.3% for the second.

Going from `COc1ccc(Nc2nc(NCc3ccco3)nc(N/N=C/c3ccccc3Cl)n2)cc1` to `Cc1nn(Cc2ccc(Cl)cc2)c(Cl)c1/C=N/NC(=O)CNc1ccccc1F`, the “activation” value falls from 65.1% to 23%.

In the case of `Cc1csc(NCC(=O)c2c[nH]c3ccccc23)n1`, the “activation” value was 14%.

With `O=C(NC1=NCCS1)c1ccc(Cl)s1` the Potency was 5.62 µM (active).
In the case of `C/C(=N\Nc1cccc(C(=O)O)c1)c1ccc2c(c1)Nc1ccccc1S2`, the Potency was 7.08 µM (active).
For `COC(=O)c1ccc(CSc2nncn2C)cc1`, the Potency was 10 µM (active).
In the case of `COC(=O)C1C(=O)c2c([nH]c(C(=O)OCCSC)c2C)CC1C` (stereo unspecified), the Potency was 28.2 µM (active).
With `COc1ccc2[nH]cc(CCN3C(=O)c4ccc(C(=O)O)cc4C3=O)c2c1` the Potency was 10 µM (active).
With `CC(=O)Nc1ccc(C=Cc2ccc([N+](=O)[O-])cc2)cc1` the Potency was 1.78 µM (active).
With `O=C(Nc1ccc2nccnc2c1)c1ccco1` the Potency was 10 µM (active).
With `O=C(Nc1ccc(O)cc1)c1ccc(NC(=O)c2ccco2)cc1` the Potency was 3.16 µM (active).
For `Cc1ccc(NC(=O)c2cc3ccccc3o2)cc1`, the Potency was 12.6 µM (active).
For `O=C(CSc1ccccc1)Nc1ccc(NC(=O)c2ccco2)cc1`, the Potency was 11.2 µM (active).
With `Cc1ccc(NC(=O)c2ccco2)cc1` the Potency was 7.94 µM (active).
For `Cc1ccnc(NC(=O)c2ccc(NC(=O)c3ccco3)cc2)c1`, the Potency was 11.2 µM (active).
In the case of `CCc1nnc(NC(=O)/C=C/c2ccc(C)o2)s1`, the Potency was 11.2 µM (active).
For `O=C(Nc1ccc(Cl)cn1)c1cnn2cccnc12`, the Potency was 6.31 µM (active).
With `CN(C)CCN(C(=O)C1=COCCO1)c1nc2ccc(Cl)cc2s1` the Potency was 12.6 µM (active).
In the case of `Cn1c(CCN2CCCCCC2)nc2cc(NC(=O)Nc3ccccc3)ccc21`, the Potency was 7.94 µM (active).
For `CC(C)CNC(=S)Nc1ccc(F)cc1`, the Potency was 10 µM (active).
For `COc1ccc(/C=C/c2nnc(NC(=O)C(C)C)s2)cc1`, the Potency was 3.98 µM (active).
In the case of `COc1ccc(-n2cnc3cc(NCc4ccco4)ccc32)cc1`, the Potency was 8.91 µM (active).
In the case of `O=C(NC1CCCC1)C(=O)c1c[nH]c2ccccc12`, the Potency was 11.2 µM (active).
In the case of `CCn1nc(C)c(/C=N/NC(=O)Cc2ccc(Cl)cc2)c1C`, the Potency was 7.94 µM (active).
